# Measurements taken from ChEMBL document CHEMBL1961873, “Compounds: GSK PKIS; Assays: Nanosyn kinase panel” (2012).
# Experiments:
# [1] = target: T1, Aurora kinase A (Homo sapiens) (UniProt O14965); conditions: at 1 µM;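 further: values are mean percent inhibition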
# T1 sequence (whole entry): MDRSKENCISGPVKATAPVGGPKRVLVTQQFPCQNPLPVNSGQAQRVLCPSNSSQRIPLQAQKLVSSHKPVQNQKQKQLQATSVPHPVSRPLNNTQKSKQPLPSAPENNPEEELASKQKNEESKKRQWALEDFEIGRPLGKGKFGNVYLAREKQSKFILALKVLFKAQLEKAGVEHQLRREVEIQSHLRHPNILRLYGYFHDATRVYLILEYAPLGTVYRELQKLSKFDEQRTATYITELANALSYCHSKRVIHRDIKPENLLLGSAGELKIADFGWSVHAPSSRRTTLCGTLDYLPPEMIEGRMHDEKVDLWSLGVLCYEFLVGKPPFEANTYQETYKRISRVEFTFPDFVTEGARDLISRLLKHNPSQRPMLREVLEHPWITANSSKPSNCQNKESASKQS
# [2] = target: Aurora kinase B (Homo sapiens) (UniProt Q96GD4); conditions: at 0.1 µM
# [3] = target: Aurora kinase B (Homo sapiens) (UniProt Q96GD4); conditions: at 1 µM
# [4] = target: T2, Aurora kinase C (Homo sapiens) (UniProt Q9UQB9); conditions: at 0.1 µM
# T2 sequence (whole entry): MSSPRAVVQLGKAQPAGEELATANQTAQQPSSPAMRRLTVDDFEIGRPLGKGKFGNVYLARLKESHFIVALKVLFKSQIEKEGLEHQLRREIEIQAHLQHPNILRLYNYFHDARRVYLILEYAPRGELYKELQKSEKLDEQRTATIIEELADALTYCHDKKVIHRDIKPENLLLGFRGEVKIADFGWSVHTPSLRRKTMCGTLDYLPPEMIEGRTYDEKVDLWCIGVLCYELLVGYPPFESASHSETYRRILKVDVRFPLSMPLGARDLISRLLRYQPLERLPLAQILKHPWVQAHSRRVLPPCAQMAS
# [5] = target: T2, Aurora kinase C (Homo sapiens); conditions: at 1 µM
# [6] = target: Serine/threonine-protein kinase 10 (Homo sapiens) (UniProt O94804); conditions: at 0.1 µM
# [7] = target: Serine/threonine-protein kinase 10 (Homo sapiens) (UniProt O94804); conditions: at 1 µM
# [8] = target: T3, Mitogen-activated protein kinase kinase kinase kinase 2 (Homo sapiens) (UniProt Q12851); conditions: at 0.1 µM
# T3 sequence (whole entry): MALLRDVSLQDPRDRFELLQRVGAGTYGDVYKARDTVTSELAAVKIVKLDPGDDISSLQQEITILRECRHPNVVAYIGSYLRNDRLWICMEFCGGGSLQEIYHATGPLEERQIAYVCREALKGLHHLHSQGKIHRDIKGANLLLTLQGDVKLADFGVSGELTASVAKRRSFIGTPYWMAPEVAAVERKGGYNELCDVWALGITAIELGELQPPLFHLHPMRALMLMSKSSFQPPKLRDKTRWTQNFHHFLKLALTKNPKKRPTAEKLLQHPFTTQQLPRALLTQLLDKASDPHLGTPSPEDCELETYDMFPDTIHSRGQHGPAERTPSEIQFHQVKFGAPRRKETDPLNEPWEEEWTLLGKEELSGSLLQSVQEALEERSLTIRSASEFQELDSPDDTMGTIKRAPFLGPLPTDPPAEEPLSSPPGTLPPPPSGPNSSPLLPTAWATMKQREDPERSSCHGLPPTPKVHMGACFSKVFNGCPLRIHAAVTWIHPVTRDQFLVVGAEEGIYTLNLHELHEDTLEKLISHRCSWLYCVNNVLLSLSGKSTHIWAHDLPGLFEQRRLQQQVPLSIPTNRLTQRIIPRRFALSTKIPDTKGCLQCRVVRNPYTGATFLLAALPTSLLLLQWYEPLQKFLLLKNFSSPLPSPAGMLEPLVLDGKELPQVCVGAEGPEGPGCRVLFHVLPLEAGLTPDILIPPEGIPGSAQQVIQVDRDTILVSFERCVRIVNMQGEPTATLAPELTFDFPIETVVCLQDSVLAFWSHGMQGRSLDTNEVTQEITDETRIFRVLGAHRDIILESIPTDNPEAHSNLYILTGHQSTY
# [9] = target: T3, Mitogen-activated protein kinase kinase kinase kinase 2 (Homo sapiens); conditions: at 1 µM
# [10] = target: Mitogen-activated protein kinase kinase kinase kinase 4 (Homo sapiens) (UniProt O95819); conditions: at 0.1 µM
# [11] = target: Mitogen-activated protein kinase kinase kinase kinase 4 (Homo sapiens) (UniProt O95819); conditions: at 1 µM
# [12] = target: Dual specificity mitogen-activated protein kinase kinase 1 (Homo sapiens) (UniProt Q02750); conditions: at 0.1 µM
# [13] = target: Dual specificity mitogen-activated protein kinase kinase 1 (Homo sapiens) (UniProt Q02750); conditions: at 1 µM
# [14] = target: Misshapen-like kinase 1 (Homo sapiens) (UniProt Q8N4C8); conditions: at 0.1 µM
# [15] = target: Misshapen-like kinase 1 (Homo sapiens) (UniProt Q8N4C8); conditions: at 1 µM
# [16] = target: T4, Serine/threonine-protein kinase 4 (Homo sapiens) (UniProt Q13043); conditions: at 0.1 µM
# T4 sequence (whole entry): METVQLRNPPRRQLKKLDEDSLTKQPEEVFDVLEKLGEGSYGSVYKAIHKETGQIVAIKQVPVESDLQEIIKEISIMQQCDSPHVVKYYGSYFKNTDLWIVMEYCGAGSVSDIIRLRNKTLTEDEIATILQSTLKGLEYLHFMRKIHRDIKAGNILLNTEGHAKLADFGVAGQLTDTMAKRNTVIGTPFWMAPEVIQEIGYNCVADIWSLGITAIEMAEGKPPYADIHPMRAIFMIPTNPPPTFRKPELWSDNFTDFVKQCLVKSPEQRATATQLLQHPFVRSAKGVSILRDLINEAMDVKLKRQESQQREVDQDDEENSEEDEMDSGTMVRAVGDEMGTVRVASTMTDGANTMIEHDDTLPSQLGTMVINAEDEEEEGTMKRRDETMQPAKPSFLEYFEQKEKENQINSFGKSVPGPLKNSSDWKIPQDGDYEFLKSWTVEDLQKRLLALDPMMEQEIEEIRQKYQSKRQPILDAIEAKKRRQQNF
# [17] = target: T4, Serine/threonine-protein kinase 4 (Homo sapiens); conditions: at 1 µM
# [18] = target: T5, Serine/threonine-protein kinase 3 (Homo sapiens) (UniProt Q13188); conditions: at 0.1 µM
# T5 sequence (whole entry): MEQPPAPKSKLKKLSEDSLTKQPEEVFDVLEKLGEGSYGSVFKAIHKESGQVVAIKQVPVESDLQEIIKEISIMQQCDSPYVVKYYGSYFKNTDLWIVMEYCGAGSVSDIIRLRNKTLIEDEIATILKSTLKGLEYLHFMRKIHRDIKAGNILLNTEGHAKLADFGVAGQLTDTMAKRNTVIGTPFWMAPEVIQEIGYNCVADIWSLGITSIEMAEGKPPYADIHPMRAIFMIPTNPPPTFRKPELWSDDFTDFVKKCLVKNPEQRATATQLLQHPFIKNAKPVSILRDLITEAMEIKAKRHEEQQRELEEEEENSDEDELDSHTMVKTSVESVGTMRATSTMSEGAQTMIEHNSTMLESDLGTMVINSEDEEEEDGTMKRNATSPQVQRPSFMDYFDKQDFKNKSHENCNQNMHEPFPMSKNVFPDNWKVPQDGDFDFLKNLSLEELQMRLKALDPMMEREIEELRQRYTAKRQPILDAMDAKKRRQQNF
# [19] = target: T5, Serine/threonine-protein kinase 3 (Homo sapiens); conditions: at 1 µM
# [20] = target: Serine/threonine-protein kinase 26 (Homo sapiens) (UniProt Q9P289); conditions: at 0.1 µM
# Chain of Serine/threonine-protein kinase 26 (Homo sapiens) (Q9P289 2-416 limits assumed): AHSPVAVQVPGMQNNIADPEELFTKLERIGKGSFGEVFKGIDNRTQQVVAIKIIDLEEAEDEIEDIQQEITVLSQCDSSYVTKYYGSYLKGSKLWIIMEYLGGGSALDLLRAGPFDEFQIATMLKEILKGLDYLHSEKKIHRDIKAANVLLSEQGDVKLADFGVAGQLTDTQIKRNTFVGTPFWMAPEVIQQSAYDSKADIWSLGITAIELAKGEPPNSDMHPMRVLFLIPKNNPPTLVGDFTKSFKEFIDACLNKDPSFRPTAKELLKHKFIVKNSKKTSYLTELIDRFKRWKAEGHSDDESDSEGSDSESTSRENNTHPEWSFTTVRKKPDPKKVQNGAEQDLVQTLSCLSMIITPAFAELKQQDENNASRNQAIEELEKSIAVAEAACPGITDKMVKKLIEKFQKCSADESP
# Chain of Dual specificity mitogen-activated protein kinase kinase 1 (Homo sapiens) (Q02750 whole entry): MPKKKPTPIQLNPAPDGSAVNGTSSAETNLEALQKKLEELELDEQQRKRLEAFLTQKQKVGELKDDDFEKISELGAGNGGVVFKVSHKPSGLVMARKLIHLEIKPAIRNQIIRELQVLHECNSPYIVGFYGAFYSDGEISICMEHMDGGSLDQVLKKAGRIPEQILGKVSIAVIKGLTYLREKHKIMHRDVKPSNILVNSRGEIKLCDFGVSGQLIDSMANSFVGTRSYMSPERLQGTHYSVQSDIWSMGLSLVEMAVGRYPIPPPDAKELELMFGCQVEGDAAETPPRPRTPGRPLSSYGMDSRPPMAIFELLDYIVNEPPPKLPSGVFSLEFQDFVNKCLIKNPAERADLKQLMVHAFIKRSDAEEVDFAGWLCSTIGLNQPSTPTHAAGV
# Chain of Aurora kinase B (Homo sapiens) (Q96GD4 whole entry): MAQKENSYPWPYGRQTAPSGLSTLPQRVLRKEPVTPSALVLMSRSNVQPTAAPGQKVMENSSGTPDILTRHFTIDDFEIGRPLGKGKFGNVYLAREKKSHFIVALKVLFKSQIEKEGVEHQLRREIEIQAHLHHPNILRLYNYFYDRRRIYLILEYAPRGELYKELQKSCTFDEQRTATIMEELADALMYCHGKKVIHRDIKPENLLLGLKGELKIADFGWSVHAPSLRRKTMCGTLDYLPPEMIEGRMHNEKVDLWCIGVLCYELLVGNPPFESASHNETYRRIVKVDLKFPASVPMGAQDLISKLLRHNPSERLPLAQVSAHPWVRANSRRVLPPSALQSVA
# Chain of Mitogen-activated protein kinase kinase kinase kinase 4 (Homo sapiens) (O95819 2-1239 limits assumed): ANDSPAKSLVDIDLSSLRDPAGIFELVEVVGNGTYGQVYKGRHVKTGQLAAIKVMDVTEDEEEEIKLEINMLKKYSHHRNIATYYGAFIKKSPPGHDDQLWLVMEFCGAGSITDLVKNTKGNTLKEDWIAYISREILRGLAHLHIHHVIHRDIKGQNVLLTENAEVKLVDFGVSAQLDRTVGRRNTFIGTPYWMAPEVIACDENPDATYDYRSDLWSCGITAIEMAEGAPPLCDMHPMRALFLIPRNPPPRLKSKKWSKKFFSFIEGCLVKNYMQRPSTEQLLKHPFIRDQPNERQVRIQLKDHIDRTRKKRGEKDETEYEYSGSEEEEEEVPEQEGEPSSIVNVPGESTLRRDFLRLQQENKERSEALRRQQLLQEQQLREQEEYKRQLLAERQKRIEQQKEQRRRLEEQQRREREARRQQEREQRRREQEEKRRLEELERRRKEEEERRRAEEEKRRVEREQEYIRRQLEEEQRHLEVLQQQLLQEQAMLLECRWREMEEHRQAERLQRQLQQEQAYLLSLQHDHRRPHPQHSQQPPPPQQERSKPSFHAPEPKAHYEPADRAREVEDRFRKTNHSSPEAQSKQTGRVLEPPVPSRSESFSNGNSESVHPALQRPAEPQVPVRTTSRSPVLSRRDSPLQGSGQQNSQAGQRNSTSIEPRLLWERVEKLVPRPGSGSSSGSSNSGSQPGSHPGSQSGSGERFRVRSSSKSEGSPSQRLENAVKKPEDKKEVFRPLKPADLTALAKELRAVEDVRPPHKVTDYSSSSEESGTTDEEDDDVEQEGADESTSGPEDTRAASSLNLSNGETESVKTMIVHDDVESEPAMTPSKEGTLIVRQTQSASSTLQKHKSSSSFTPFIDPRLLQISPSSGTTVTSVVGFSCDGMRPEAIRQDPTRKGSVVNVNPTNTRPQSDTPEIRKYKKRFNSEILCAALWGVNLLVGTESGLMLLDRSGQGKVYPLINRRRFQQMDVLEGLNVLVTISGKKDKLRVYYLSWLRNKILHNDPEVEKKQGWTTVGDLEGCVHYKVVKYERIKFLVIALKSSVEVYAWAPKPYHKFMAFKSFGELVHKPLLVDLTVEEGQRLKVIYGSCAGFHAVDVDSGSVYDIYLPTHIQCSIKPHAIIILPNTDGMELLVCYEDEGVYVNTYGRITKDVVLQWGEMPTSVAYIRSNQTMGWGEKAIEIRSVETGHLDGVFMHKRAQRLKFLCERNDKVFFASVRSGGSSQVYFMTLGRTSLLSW
# Chain of Misshapen-like kinase 1 (Homo sapiens) (Q8N4C8 whole entry, looked up): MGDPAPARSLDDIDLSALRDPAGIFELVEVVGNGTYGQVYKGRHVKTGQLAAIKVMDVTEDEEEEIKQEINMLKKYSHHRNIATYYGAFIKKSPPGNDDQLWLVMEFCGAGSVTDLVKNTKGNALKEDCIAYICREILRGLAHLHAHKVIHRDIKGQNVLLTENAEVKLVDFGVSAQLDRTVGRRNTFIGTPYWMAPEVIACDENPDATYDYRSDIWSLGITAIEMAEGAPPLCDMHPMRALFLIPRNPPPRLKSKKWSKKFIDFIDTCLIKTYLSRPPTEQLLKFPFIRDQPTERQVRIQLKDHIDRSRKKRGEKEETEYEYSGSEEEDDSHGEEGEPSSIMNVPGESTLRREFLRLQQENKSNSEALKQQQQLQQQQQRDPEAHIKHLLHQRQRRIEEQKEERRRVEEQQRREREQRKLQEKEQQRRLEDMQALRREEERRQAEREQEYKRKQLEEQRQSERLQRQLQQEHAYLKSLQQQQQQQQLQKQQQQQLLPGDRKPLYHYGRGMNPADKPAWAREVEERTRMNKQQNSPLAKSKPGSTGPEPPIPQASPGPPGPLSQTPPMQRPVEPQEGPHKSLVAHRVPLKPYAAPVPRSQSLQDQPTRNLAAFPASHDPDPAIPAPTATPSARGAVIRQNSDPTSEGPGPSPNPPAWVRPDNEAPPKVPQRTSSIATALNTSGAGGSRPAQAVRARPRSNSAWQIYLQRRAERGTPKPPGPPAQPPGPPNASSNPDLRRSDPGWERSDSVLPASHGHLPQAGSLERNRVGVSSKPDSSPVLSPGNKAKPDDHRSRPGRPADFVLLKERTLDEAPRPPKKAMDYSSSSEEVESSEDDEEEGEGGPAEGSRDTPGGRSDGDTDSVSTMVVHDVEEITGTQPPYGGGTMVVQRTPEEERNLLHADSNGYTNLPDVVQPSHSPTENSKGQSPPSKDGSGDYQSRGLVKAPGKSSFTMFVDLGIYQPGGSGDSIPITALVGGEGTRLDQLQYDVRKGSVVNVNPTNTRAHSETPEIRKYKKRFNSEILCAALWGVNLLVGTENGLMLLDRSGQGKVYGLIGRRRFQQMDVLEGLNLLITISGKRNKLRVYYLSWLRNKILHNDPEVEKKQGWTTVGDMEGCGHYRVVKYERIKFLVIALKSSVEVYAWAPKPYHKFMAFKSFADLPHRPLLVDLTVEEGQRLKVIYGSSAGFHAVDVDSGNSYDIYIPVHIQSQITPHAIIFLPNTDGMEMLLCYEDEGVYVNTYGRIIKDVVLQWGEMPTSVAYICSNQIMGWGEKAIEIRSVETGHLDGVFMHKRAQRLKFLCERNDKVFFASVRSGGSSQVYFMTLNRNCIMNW
# Chain of Serine/threonine-protein kinase 10 (Homo sapiens) (O94804 whole entry, looked up): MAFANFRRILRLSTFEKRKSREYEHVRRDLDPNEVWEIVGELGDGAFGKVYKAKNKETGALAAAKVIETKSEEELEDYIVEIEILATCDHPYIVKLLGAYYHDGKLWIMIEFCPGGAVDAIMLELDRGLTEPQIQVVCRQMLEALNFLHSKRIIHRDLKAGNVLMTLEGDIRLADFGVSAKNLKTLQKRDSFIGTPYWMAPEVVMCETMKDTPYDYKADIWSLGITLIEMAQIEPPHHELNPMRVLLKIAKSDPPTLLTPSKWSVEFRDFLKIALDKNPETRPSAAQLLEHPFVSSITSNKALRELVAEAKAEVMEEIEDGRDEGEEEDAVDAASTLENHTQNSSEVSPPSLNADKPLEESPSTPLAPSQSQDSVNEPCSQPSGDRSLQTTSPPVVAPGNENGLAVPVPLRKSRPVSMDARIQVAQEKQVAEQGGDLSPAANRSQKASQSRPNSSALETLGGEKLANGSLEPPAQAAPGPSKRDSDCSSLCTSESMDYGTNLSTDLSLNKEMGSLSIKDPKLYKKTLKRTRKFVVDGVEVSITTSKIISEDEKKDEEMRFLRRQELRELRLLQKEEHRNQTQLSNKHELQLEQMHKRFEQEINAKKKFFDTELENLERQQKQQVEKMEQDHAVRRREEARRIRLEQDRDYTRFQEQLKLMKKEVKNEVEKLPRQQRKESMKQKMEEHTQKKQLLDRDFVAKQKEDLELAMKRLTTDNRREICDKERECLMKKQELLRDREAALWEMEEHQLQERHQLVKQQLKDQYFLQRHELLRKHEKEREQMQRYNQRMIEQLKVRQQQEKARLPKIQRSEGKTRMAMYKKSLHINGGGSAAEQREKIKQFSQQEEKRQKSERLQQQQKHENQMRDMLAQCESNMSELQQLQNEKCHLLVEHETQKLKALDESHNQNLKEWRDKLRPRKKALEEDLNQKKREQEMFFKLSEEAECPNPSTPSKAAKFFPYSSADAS
SMILES,inhibition [1],inhibition [2],inhibition [3],inhibition [4],inhibition [5],inhibition [6],inhibition [7],inhibition [8],inhibition [9],inhibition [10],inhibition [11],inhibition [12],inhibition [13],inhibition [14],inhibition [15],inhibition [16],inhibition [17],inhibition [18],inhibition [19],inhibition [20]
COc1cccc(-n2ncc3c(N/N=C/c4ccc(C(=O)NCCN(C)C)cc4)ncnc32)c1,62.7%,7.23%,38.6%,5.58%,57%,23%,61.2%,3.89%,21.8%,31.3%,78.1%,2.77%,4.04%,23.1%,64.8%,4.6%,10.1%,4.33%,6.3%,-1.8%
O=C(O[C@H]1CN[C@H](C#Cc2cc3ncnc(Nc4ccc(OCc5cccc(F)c5)c(Cl)c4)c3s2)C1)N1CCOCC1,7.57%,3.72%,9.81%,1.9%,5.83%,9.8%,19%,1.53%,0.84%,5.04%,8.44%,6.24%,5.74%,6.37%,9.94%,4.18%,8.15%,5.87%,6.61%,-0.22%
OCCCNc1nccc(-c2c(-c3ccc(F)cc3)nn3cc(C(F)(F)F)ccc23)n1,7.6%,3.85%,9.08%,0.36%,2.19%,6.36%,8.12%,0.6%,3.51%,5.34%,21.4%,1.92%,7.22%,5.07%,13.3%,3.31%,5.88%,4.28%,2.96%,0.48%
CNC(=O)c1ncccc1Nc1nc(Nc2cc3c(cc2OC)CCCN3C(=O)CN(C)C)nc2[nH]ccc12,6.59%,3.79%,8.73%,2.36%,4.16%,7.25%,4.81%,1.56%,4.18%,4.22%,6.26%,3.03%,3.53%,5.92%,7.79%,8.58%,12.8%,8.59%,7.84%,-2.11%
CNC(=O)c1cncc(/C=C/c2ccccc2C)c1,9.59%,3.77%,-0.01%,2.1%,-3.67%,6.73%,9.43%,0.94%,2.16%,8.34%,19.7%,6.36%,5.22%,8.44%,15.5%,9.28%,17.2%,9.07%,15.2%,1.02%
COc1ccc2ncn(-c3cc(O[C@H](C)c4ccccc4C(F)(F)F)c(C(N)=O)s3)c2c1,5.59%,1.15%,7.77%,-1.97%,-0.3%,35.2%,80.7%,0.64%,4.67%,0.55%,3.61%,0.25%,-0.57%,1.05%,4.03%,1.43%,22.5%,0.2%,18.8%,0.64%
